Laboratory results from ChEMBL document CHEMBL3988442, “University of Dundee, Small-Polar-MMV Screening Library” (2021).
Out of some 48,000 compounds screened, about 13,000 (27%) showed an effect of 50% or more. Some of the results follow.

Test system: Wolbachia pipientis
Assay: Anti-Wolbachia Cell-Based Screen
Format: functional
Design: scale not given: in the data most compounds retested in dose-response had high values
Details: 5 µM

SMILES | Percent Effect [%]
CO[C@H]1CCN(S(=O)(=O)c2cn(C)cn2)[C@H]1Cc1cccnc1.O=C(O)C(F)(F)F.O=C(O)C(F)(F)F | -4.938
O=C(c1coc(CN2CCN(c3ccccc3F)CC2)n1)N1CCCC1 | -9.887
CO[C@@H](C(=O)NC1CCOCC1)c1ccccc1 | -10.4
CCCc1n[nH]c(C2CN(CCNS(=O)(=O)CC)CCO2)n1 (configuration not stated) | 14.03
CN(C)C(CNC(=O)c1cccc(-n2cnnn2)c1)c1ccccc1Cl (configuration not stated) | -8.623
O=C(O)CCc1cccc(C2CCCN2Cc2cccc(Cl)c2)n1 (configuration not stated) | 91.67
Cc1ccc(N2CCCc3sc(C(=O)NCc4ccncc4)nc32)nn1 | -3.066
Cc1noc(NCc2cn(C)nc2-c2cccnc2)n1 | 76.51
Cc1c(C(=O)N2CC(=O)N(C)C2)nnn1-c1cccc2cccnc12 | -0.5272
CC(C)(C)c1ccc(C2(C(=O)NCCS(C)(=O)=O)CC2)cc1 | 2.157
Cn1nc(C2CCCNC2)c2c(C(=O)NC3CC3)cc(C3CC3)nc21 (configuration not stated) | 121.4
Cc1cc(=O)n(CC(=O)Nc2ccc(C(N)=O)cc2)nc1C | 4.74
CNC(=O)CN(C(=O)c1ccccc1)[C@H]1C[C@H]2CCOC[C@H]2C1 | 119.3
CN(C)Cc1cc(=O)n2c(n1)CN(S(=O)(=O)C1CC1)CCC2.O=C(O)C(F)(F)F | 96.54
O=C(CSc1nnc[nH]1)NCc1cccs1 | -6.872
Cc1cnn(CCNCc2nnc(-c3ccccc3)o2)c1 | 127.3
Cc1nc(C2CCN(C(=O)c3ccn(C)n3)CC2)c2sccn12 | 109.4
CN1CCN(CCCN(C)S(=O)(=O)C2CCCCC2)CC1 | -3.997
O=C([C@@H]1CCCO1)N1CCC(Cn2cc(-c3ccsc3)nn2)CC1 | -13.58
CC1CCCN1Cc1cccc(C(=O)Nc2ccc3[nH]c(=O)oc3c2)c1 (configuration not stated) | 1.459
Cc1ccc(C(=O)N2CC[C@H]3[C@H]2CCN3CC2CCOCC2)cc1F.O=C(O)C(F)(F)F | 1.153
CCC1CCCN(Cc2nc3ccccc3c(=O)[nH]2)C1 (configuration not stated) | -14.75
CCCOCCn1ncc(N2CCc3ccccc3C2)cc1=O | -4.867
Clc1ccc(CNc2ccc(Cl)cn2)cc1 | -12.24
Cc1nc(C2CCCN2Cc2nc(C)c(C)o2)no1 (configuration not stated) | -0.5484
Cc1c(-c2cccs2)nn2c(O)c3c(nc12)CN(C(=O)C1CC1)C3 | 98.04

SMILES | Percent Effect [%]
Cc1nccc(N2CC[C@@H]3[C@@H](CCC(=O)N3CCc3ccccc3)C2)n1 | -6.653
COc1ccc(Oc2ncccc2NC(=O)N2CC[C@H](O)C2)cc1 | 8.282
O=C(c1cscn1)N1CCC2(COc3ncccc3S(=O)(=O)N2)C1 (configuration not stated) | 87.78
CN(C)C(=O)c1cc(-c2cnc(N)nc2)nc2cc(F)ccc12 | 2.349
Cc1cccc(C)c1Oc1ncccc1CNC(=O)C1(C)CCCNC1 (configuration not stated) | 9.373
CN(Cc1ccco1)[C@@H]1CN(Cc2ccc(F)cc2)[C@@H]2CCCO[C@H]12.O=C(O)C(F)(F)F.O=C(O)C(F)(F)F | 1.532
CCCNCc1cc2c(C)cc(C)cc2n2c(=O)n(C)nc12 | -10.06
CCc1noc(C(C)N2CCN(CC(=O)N3CCOCC3)CC2)n1 (configuration not stated) | 97.96
Cc1ccc(N2Cc3cnn(C)c3C(COCC3CC3)C2)nn1.O=C(O)C(F)(F)F.O=C(O)C(F)(F)F (configuration not stated) | 105.5
O=C(O)C(F)(F)F.O=C(O)C(F)(F)F.c1cncc(-c2ccc3c(c2)CCC32CCN(Cc3nccs3)CC2)c1 | 11.05
CC(Cn1ccnc1)NC(=O)C1(c2ccc3c(c2)OCCO3)CCCC1 (configuration not stated) | 6.008
COc1ncccc1C(=O)N1CCCC(c2cc(C)[nH]n2)C1 (configuration not stated) | -2.172
CC(C)(NC(=O)NCc1cccc(Br)c1)C(=O)O | 23.95
Cc1cc(NC(=O)CCN2CCn3c(nnc3C3CC3)C2)no1 | -0.2298
CN(Cc1cscn1)Cc1cc2c(cc1Br)OCO2 | 7.123
CCN(C(c1cccnc1)c1ccc2c(c1)CCO2)S(C)(=O)=O (configuration not stated) | 5.843
c1ccc(-c2nc(CN3CCCC(Cn4cncn4)C3)co2)cc1 (configuration not stated) | 5.722
CS(=O)(=O)N[C@@H]1CCN(Cc2ccncc2)[C@H]1Cc1cccnc1 | -7.843
CCN(C(C)c1cccc(O)c1)S(=O)(=O)c1cccnc1 (configuration not stated) | -1.511
CCC(CO)N(Cc1cccc(-n2cccn2)c1)Cc1ccccn1 (configuration not stated) | -1.98
O=C(O)C(F)(F)F.O=C1CCCC2(CCN(C(=O)c3ccccn3)CC2)N1 | 4.079
CN(C)C(=O)N1CCC2(CC1)CCN(c1ncccn1)C2.O=C(O)C(F)(F)F | 115.8
Cc1ccccc1SC1CCN(C(=O)[C@H]2[C@@H]3CNC[C@@H]32)CC1 | -39.6
CC(C)OCc1ncn2c1CN(Cc1cnn(C)c1)CCC2.O=C(O)C(F)(F)F | -6.941
CCC(C)N(Cc1ccncc1)Cc1cccc(Cn2cccn2)c1 (configuration not stated) | -14.79
CS(=O)(=O)c1nccn1Cc1ccc(Cl)cc1 | -5.692
